Artemis inh: Artemis (human) endonuclease inhibition | recombinant Artemis, quenched FAM hairpin cleavage fluorescence | inhibition, % at 10 µM | 30,000 compounds, 0.78% hits | AID 686954;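 active = at 10 µM dose, at least 30% inhibition, measured as corrected fluorescence normalized to stimulator and neutral control wells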
Numbers without * were called inactive. Many of the other results were omitted from the sample, so hits are more common in it than they were.

SMILES	Artemis inh
CCOC(=O)[C@@]1(C#N)[C@@H]2C=CC(C(N)=O)=CN2[C@@H](C(N)=O)[C@@H]1c1cccc(Cl)c1	4
CCC(CC)C(=O)NC1CCSC1=O (stereo not given)	-2
CCn1nc(-c2cccs2)nc2c(=O)n(C)c(=O)nc1-2	71*
ClC1=CCC2CN(CCN3CCCCC3)CC2C1 (stereo not given)	6
COCCCN1CCN(c2nnc3n2-c2sc(Br)cc2C(c2ccccc2Cl)=NC3)CC1	1
CCOC(=O)c1c(-n2c(C)cc(/C=C3/C(=O)NC(=O)N(CC)C3=O)c2C)sc2c1CCCC2	35*
O=c1c2ccccc2nc(-c2cccs2)n1-c1ccccc1	3
CCOP(=O)(OCC)C(NC(=O)C(C)C)C(Cl)(Cl)Cl (stereo not given)	-1
CCOC(=O)c1nc2ccccc2c(=O)n1-c1cccc(C)c1	10
Nc1cccc(N=Cc2c(O)n(Cc3ccc(F)cc3)c(=O)[nH]c2=O)c1	6
CC(=O)OC1(Cc2ccccc2)CN2CCC1c1ccccc12 (stereo not given)	-2
COc1cc(C2NCc3ccccc3-n3cccc32)ccc1O (stereo not given)	-3
Cc1ccc(N2C(=O)/C(=C/c3ccc(CN(CCC#N)S(C)(=O)=O)o3)C(=O)NC2=S)cc1	-5
COC(=O)C1=C(N)Oc2c(c(=O)oc3ccccc23)C1c1cccnc1 (stereo not given)	-7
Cc1ccc(N2C(=O)/C(=C/N3CCN(C(=O)c4ccco4)CC3)C(=O)NC2=S)cc1C	31*

Compound activity from PubChem BioAssay.
